An excerpt weighted towards active compounds, which were near 0.84% of everything screened.
LRH-1 inv ag – LRH-1 (NR5A2) inverse agonists, primary screen, cell-based, luminescence, HEK293T, StAR-luciferase reporter | Nuclear receptor subfamily 5 group A member 2 (Homo sapiens), O00482 | LRH-1 transfected, 24 h | inhibition, % at 3.6 µM | 360,000 tested, 0.13% active | AID 602396, 2012;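 active means inhibition above the mean inhibition of all tested compounds plus 3 SD, cut at about 73% in these data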;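 further: 0% = DMSO wells and 100% = reporter-only cells lacking LRH-1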
NCOA1 inh – SRC1 coactivator transcriptional activity inhibitors, primary screen, cell-based, luminescence | HEK293 GAL4-SRC1 luciferase reporter | inhibition, % at 3.6 µM | 360,000 tested, 0.12% active | AID 588354, 2011;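 active means inhibition above the campaign mean plus 3 SD, with each screening campaign given its own cutoff, cut at about 60% in these data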;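 further: 0% = DMSO treated cells and 100% = gossypol at 36 µM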
SRC2 inh – inhibition of GAL4-SRC2 driven luciferase reporter, primary screen, SRC2 inhibitor project, cell-based, luminescence; inhibition, % at 9 µM; HEK293 GAL4-SRC2 luciferase reporter; 370,000 tested, 0.17% active;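 active means inhibition above the mean inhibition of all tested compounds plus 3 SD, set per campaign, cut at about 52% in these data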;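 further: 0% = DMSO treated cells and 100% = cells given Gossypol at 36 µM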
NR2F2 inh – NR2F2 transcriptional activity inhibitors, primary screen, cell-based, luciferase reporter, HEK293T, luminescence; inhibition, % at 8.6 µM; HEK293T NGFI-A luciferase reporter; 370,000 tested, 0.7% active; COUP transcription factor 2 (Homo sapiens), P24468;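 active means inhibition above a per-plate cutoff, mean inhibition of test wells between control levels plus 3 SD, cut at about 38% in these data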;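 further: cells cotransfected with COUP-TFII expression vector driving the NGFI-A reporter; 0% = median of COUP-TF2 test wells and 100% = reporter-only cells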
Target sequence (P24468 whole entry, looked up): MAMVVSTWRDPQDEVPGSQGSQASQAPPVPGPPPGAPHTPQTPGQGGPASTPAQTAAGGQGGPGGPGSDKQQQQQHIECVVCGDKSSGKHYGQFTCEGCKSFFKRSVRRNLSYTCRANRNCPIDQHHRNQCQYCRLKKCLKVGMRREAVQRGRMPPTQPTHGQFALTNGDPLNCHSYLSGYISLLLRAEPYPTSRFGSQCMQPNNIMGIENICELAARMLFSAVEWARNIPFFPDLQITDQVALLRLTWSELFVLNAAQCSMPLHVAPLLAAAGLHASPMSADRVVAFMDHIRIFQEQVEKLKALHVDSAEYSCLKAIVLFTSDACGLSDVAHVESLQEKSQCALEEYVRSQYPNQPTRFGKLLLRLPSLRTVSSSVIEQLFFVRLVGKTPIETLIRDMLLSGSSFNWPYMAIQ
NCOA3 inh – SRC3 coactivator transcriptional activity inhibitors, primary screen, cell-based, luminescence; Nuclear receptor coactivator 3 (Homo sapiens), Q9Y6Q9; HEK293 GAL4-SRC3 luciferase reporter; inhibition, % at 3.6 µM; 360,000 tested, 0.17% active; AID 588352, 2011;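 active means inhibition above a per-campaign cutoff, the mean of all compounds plus 3 SD, cut at about 60% in these data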;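 further: 0% = DMSO-treated cells and 100% = gossypol-treated cells at 36 µM; higher means less SRC3-driven luciferase light from the GAL4 reporter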
Gal4-VP16 ctr – Gal4-VP16 luciferase reporter inhibitors, counter-screen for COUP-TFII antagonist project, cell-based, luminescence, HEK293. shares compounds with NR2F2 inh. inhibition, % at 8.5 µM. 2,500 tested, 25% active. AID 687007, 2013; in the data active means inhibition above about 13%
COUP-TFII conf – NR2F2 transcriptional activity inhibitors, confirmation, cell-based, luciferase reporter, HEK293, triplicate; shares compounds with NR2F2 inh; HEK293 NGFI-A luciferase reporter, luminescence; inhibition, % at 8.5 µM; 2,500 tested, 45% active; AID 687008, 2013;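 active means mean inhibition over three repeats above a set limit taken from the earlier primary screen, cut at about 38% in these data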;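 further: 100% = cells given the luciferase reporter alone without the COUP-TF2 vector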
The depositor's hits bear a star; . = no result shown.

SMILES	LRH-1 inv ag	NCOA1 inh	SRC2 inh	NR2F2 inh	NCOA3 inh	Gal4-VP16 ctr	COUP-TFII conf
COc1ccc(-c2nc3c(C(=O)NCCN(C)C)cccc3c3ccccc23)cc1	-13.3	-7.8	-25.2	3.3	13.2	.	.
Nc1cc(-c2ccc(Br)cc2)nn1Cc1ccccc1	13.3	-19.1	19.5	37.4*	-17.6	-67.0	10.3
O=C(NC1CCCCC1)c1ccc(S(=O)(=O)NCc2ccco2)cc1	12.8	-5.4	-30.3	6.3	12.3	.	.
Cc1nnsc1C(=O)NC1CCCc2c1cnn2-c1ccc(F)cc1F (centres undefined)	49.4	13.8	4.3	63.9*	11.5	2.2	65.8*
O=C(CN1CCN(S(=O)(=O)c2cccs2)CC1)N1CCCCC1	6.8	-16.4	4.8	2.8	-4.5	.	.
COc1ccc(CN2CCN(C(=O)c3ccc(S(=O)(=O)NCc4ccco4)cc3)CC2)cc1	39.7	15.7	11.2	45.2*	7.3	4.8	30.6
Cc1cc(C)nc(/N=C(\N)Nc2ccc(-c3ccccc3)cc2)n1	28.9	25.4	8.5	56.2*	47.1	4.2	35.1
CCCc1ncc(CN2CCC(C(=O)Nc3cccc(-c4cscn4)c3)CC2)cn1	21.7	21.9	47.0	37.2	14.5	.	.
CCC(C)NS(=O)(=O)c1ccc(S(=O)(=O)N(CCc2ccc(OC)c(OC)c2)Cc2cccs2)cc1 (centres undefined)	15.2	-7.8	29.2	58.4*	-5.4	9.0	47.9*
CCCCC(=O)c1ccc(O)cc1O	-7.2	-28.2	-23.3	102.5*	8.7	-10.4	3.5
Cn1c(=O)cc(OCCCC(=O)Nc2cc(C(F)(F)F)ccn2)c2ccccc21	.	.	.	71.1*	.	15.8*	27.8
CCCn1c(NC(=O)c2cccc(S(=O)(=O)N3CCCC3)c2)nc2ccccc21	14.1	10.3	20.8	44.6*	39.0	-6.3	27.5
CCN(CC)CCNC(=O)c1ccc2c(c1NCCO)C(=O)c1ccccc1C2=O	39.5	43.9	35.4	64.1*	62.8*	-3.8	-4.9
O=C(Nc1cnn(Cc2ccc(Cl)cc2)c1)c1ccc([N+](=O)[O-])cc1	36.4	1.3	20.5	3.4	-2.8	.	.
Cc1cc(C(=O)NC2CCCc3c2cnn3-c2cccc(C)c2C)n(C)n1 (centres undefined)	43.7	12.3	14.1	66.5*	19.7	7.5	68.1*
COc1cc(CC2COC(=O)C2(O)Cc2ccc(O)c(OC)c2)ccc1O (centres undefined)	21.6	19.4	3.4	52.5*	20.4	-2.4	25.3
O=C(NNC1=Nc2ccccc2SC1)c1cccc([N+](=O)[O-])c1	7.4	7.4	8.8	16.6	30.7	.	.
CCCCCC(=O)Nc1cccc(C2=NOC3(C2)C[C@@H](C(N)=O)N(C(=O)Cc2ccc([N+](=O)[O-])cc2)C3)c1 (some centres undefined)	5.3	-11.2	-15.6	-3.1	-4.4	.	.
Cc1ccc(S(=O)(=O)N2CCCOC2CNC(=O)C(=O)NC2CCCC2)cc1 (centres undefined)	6.7	-27.8	-14.2	15.2	-6.1	.	.
CCN1/C(=C/c2ccc3cc(C)ccc3[n+]2CC)Sc2cc(C)ccc21	56.8	19.9	-18.3	63.4*	35.6	8.6	53.2*
CN(C)C(=O)N1CCN(C(=O)[C@H](CCc2ccccc2)NC(=O)[C@H]2O[C@@H](n3cnc4c(N)ncnc43)[C@H](O)[C@@H]2O)CC1	.	.	-20.3	-10.2	.	.	.
O=C(NNC1=Nc2ccccc2SC1)c1ccccc1F	-21.7	-29.4	9.3	38.1*	7.7	-38.8	8.8
O=C(c1ccccc1)N1CCC(c2nc(-c3ccc(S(=O)(=O)NCC4CCCO4)cc3)no2)CC1 (centres undefined)	11.7	8.7	13.3	18.4	9.8	.	.
Cc1cccc(NC(=O)CNC(=O)[C@@H](Cc2ccccc2)NC(=O)[C@H]2O[C@@H](n3ccc(=O)[nH]c3=O)[C@H](O)[C@@H]2O)c1C	.	.	0.1	-6.3	.	.	.
COc1ccc(CCc2nnc(CCC(=O)N(C)Cc3ccnc4ccccc34)o2)cc1	25.5	4.8	10.2	39.8*	18.6	-28.5	17.2
SMILES	LRH-1 inv ag	NCOA1 inh	SRC2 inh	NR2F2 inh	NCOA3 inh	Gal4-VP16 ctr	COUP-TFII conf
COc1ccccc1N1CCN(C(=O)c2sc3nc(-c4ccc(F)cc4)cn3c2C)CC1	-3.3	7.6	17.4	51.9*	17.9	1.5	30.3
O=C(CSc1ccc(-c2cccc([N+](=O)[O-])c2)nn1)N1CCCCC1	-6.1	7.0	3.2	-3.2	-1.3	.	.
CCN(c1ccccc1)S(=O)(=O)c1ccc(Cl)c(C(=O)N(CC2CCCO2)C2CCS(=O)(=O)C2)c1 (centres undefined)	-5.0	14.4	21.1	-5.7	6.3	.	.
CCOC(=O)Cn1c2c(c(=N)c3ccccc31)CCC2	-13.4	11.4	-1.9	9.6	4.0	.	.
CC(=O)N1c2ccc(S(=O)(=O)NCC3CCC(C(=O)Nc4cccc(C)n4)CC3)cc2CC1C (centres undefined)	36.7	27.3	14.1	56.3*	47.7	-3.4	28.0
O=C(Nc1cccc(S(=O)(=O)N2CCCCC2)c1)c1ccc(OCC2CCCO2)cc1 (centres undefined)	-5.4	1.2	-20.8	19.8	19.7	.	.
CCC(CO)Nc1ccn2nc(-c3cccc(Cl)c3)cc2n1 (centres undefined)	-115.0	-79.8	-50.4	-32.3	-90.8	.	.
Cc1cc(C(=O)CSc2nnc(-c3cccc(F)c3)n2N)c(C)n1Cc1ccc2c(c1)OCO2	40.9	7.2	8.3	43.7*	22.5	-3.2	27.8
C[C@@H]1C[C@@H]2OC(=O)[C@]3(C)[C@H]2[C@@H](OC3(C)O)[C@]2(C)C(=O)C=C[C@H]12 (some centres undefined)	-12.0	13.3	-35.1	-24.8	-18.4	.	.
S=C(NCc1ccc(Cl)cc1)Nc1ccncc1	49.3	5.1	20.9	58.4*	12.0	16.6*	44.1*
CCN(CC(=O)Nc1ccc(NC(C)=O)cc1)C(=O)c1ccc(COc2ccccc2)o1	17.0	-1.1	-18.2	-12.8	6.7	.	.
O=C(/C=C\Nc1ccc2c(c1)OCO2)c1ccccn1	-34.2	12.1	73.1*	46.1*	34.4	30.8*	52.1*
O=C(NC1CCN(Cc2ccccc2)CC1)c1ccc(S(=O)(=O)NCc2ccco2)cc1	22.7	-25.3	11.3	47.7*	12.2	5.6	22.2

Screens (PubChem)
